Data as given in PubChem BioAssay.
Active and inactive are the calls of the source.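 How the source made its calls: active means inhibition at or above 50% at 10 µM; inactive means inhibition below 50%.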

Assay: inhibitors of Sendai virus-induced IRF3 signaling, primary screen, TLR/RLR signaling modifier project, cell-based, Sendai virus stimulus, luciferase, 10K MLSCN set (AID 602276);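 further: firefly luciferase from ISG56 promoter only with Renilla not read in this screen; 0% = Sendai virus plus DMSO and 100% = medium plus DMSO without virus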
Settings: HEK293 RL24 IRF3 luciferase reporter, at 10 µM, stronger effect = higher value

Compound	inhibition
CCc1c(C(=O)Nc2ncn(Cc3cccc(C)c3)n2)csc1C	7.43% (inactive)
CCC(=O)N1CCN(c2nc(-c3ccccc3)c3c(c2C#N)CCCC3)CC1	13.4% (inactive)
COc1ccc(S(=O)(=O)N(C)CC(=O)N2CCCCC2)cc1Cl	13.8% (inactive)
CN(CC(=O)N1CCCCC1)S(=O)(=O)c1cccc2cccnc12	3.62% (inactive)
CS(=O)(=O)N(CC(=O)Nc1cccc(F)c1)Cc1ccccc1	5.19% (inactive)
O=S(=O)(c1cccc(S(=O)(=O)N2CCC(N3CCCCC3)CC2)c1)N1CCOCC1	7.24% (inactive)
Cc1ccc(-c2nc3cc(N)ccc3o2)cc1	2.48% (inactive)
COc1ccc(OC)c(C(=O)CSc2nc3ncccc3[nH]2)c1	-7.2% (inactive)
O=C1c2ccccc2C(Nc2ccc3c(c2)OCO3)N1Cc1ccc2c(c1)OCO2 (centres undefined)	-3.95% (inactive)
COc1ccc(-c2nc(C)c(C(C)=O)n2O)cc1OC	-2.76% (inactive)
CCOc1ccc(N(CC(=O)Nc2ccc(F)c(F)c2)S(=O)(=O)c2c(C)noc2C)cc1	13% (inactive)
CC(=O)Nc1ccc(NS(=O)(=O)c2ccc(Cl)c(C(=O)O)c2)cc1	-2.13% (inactive)
CC(=O)c1cccc(NC(=O)CCNS(=O)(=O)c2cccc3nsnc23)c1	11.2% (inactive)
CCOc1ccccc1-n1nnnc1SCC(=O)Nc1cc2oc3ccccc3c2cc1OC	-7.46% (inactive)
COc1cccc(NC(=O)CSc2nnc(Cc3cccn3C)n2-c2ccc(F)cc2)c1	-1.59% (inactive)
CCN1CCN(c2nc(C)nc3c2sc(=S)n3C)CC1	-3.52% (inactive)
CCCc1[nH]nc2c1C(c1cn[nH]c1-c1ccc(F)cc1)C(C#N)=C(N)O2 (centres undefined)	18.7% (inactive)
COC(=O)c1sc(N)c(C(=O)OC)c1COC(=O)C1CC(=O)N(Cc2ccco2)C1 (centres undefined)	15.8% (inactive)
COC(=O)CCC(NC(=O)c1cc(-c2ccc3c(c2)OCCO3)oc1C)C(=O)OC (centres undefined)	-2.55% (inactive)
CSc1cccc(NC(=O)CN(C)S(=O)(=O)c2ccccc2)c1	6.98% (inactive)
CC(C)c1nnc(NC(=O)Cc2cccs2)s1	0.388% (inactive)
COc1ccc(NC(=O)CSc2nc3c(c(=O)n2-c2ccc(F)cc2)SCC3)c(OC)c1	19.4% (inactive)
CC(C)(CO)NC(=O)CCCOc1ccc(Cl)cc1Cl	-27.2% (inactive)
Cc1cc(C)n(-c2ccc(N3CCOCC3)nn2)n1	-5.9% (inactive)
